# Source: PubChem BioAssay (NCI)
# The panel holds about 79,000 compounds, 15% with a hit somewhere; the sample as a whole holds those more often. Values without a mark were called inactive. The source made the active and inactive calls. No stated cut-off is given here; in the data, active means growth inhibition above about 70%; inactive means the rest.
# Key:
# [1] = NCI Yeast Anticancer Drug Screen. Data for the rad52 strain (AID 147);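 further: 0% = growth of vehicle-treated control cultures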; details: S. cerevisiae rad52 mutant growth inhibition, stronger effect = higher value
# Procedure, shortened: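 DNA repair-defective yeast; compound exposure; growth scored against vehicle controls.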
# [2] = NCI Yeast Anticancer Drug Screen. Data for the wt1 strain (AID 149);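 further: 0% = growth of vehicle-treated wt1 cultures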; details: S. cerevisiae wt1 strain (SPY 50644) growth inhibition, stronger effect = higher value
# Procedure, shortened: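 Growth inhibition read against vehicle controls after compound exposure of the wt1 yeast strain.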
# [3] = NCI Yeast Anticancer Drug Screen. Data for the rad50EPP+ strain (AID 151);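 further: 0% = growth of vehicle-treated control cultures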; details: S. cerevisiae rad50 mutant strain, stronger effect = higher value
# Procedure, shortened: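 rad50EPP+ yeast treated with test compounds. Readout: growth vs vehicle control.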
# [4] = NCI Yeast Anticancer Drug Screen. Data for the mgt1 strain (AID 153); details: S. cerevisiae mgt1 mutant growth inhibition, stronger effect = higher value
# Procedure, shortened: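 Growth inhibition relative to vehicle controls was scored for the mgt1 yeast strain after compound exposure.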
# [5] = NCI Yeast Anticancer Drug Screen. Data for the rad50 strain (AID 155);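 further: 0% = growth of vehicle-only cultures of the same strain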; details: S. cerevisiae rad50 strain growth inhibition, stronger effect = higher value
# Procedure, shortened: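 Readout: growth inhibition relative to vehicle-treated cultures. Compound exposure was carried out in a genetically defined yeast strain deficient in DNA damage repair.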
# [6] = NCI Yeast Anticancer Drug Screen. Data for the mec2-1 strain (AID 157); details: S. cerevisiae mec2-1 strain, stronger effect = higher value
# Procedure, shortened: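 Growth inhibition is read against vehicle-treated controls after compound exposure of the mec2-1 yeast strain, which is defective in DNA damage repair or cell cycle control.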
# [7] = NCI Yeast Anticancer Drug Screen. Data for the rad14 strain (AID 159);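 further: 0% = growth of vehicle-treated control cultures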; details: S. cerevisiae rad14 strain growth inhibition, stronger effect = higher value
# Procedure, shortened: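 Growth inhibition vs vehicle controls; genetically altered yeast strain (DNA damage repair defect) treated with test compounds.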
# [8] = NCI Yeast Anticancer Drug Screen. Data for the sgs1 mgt1 strain (AID 161);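 further: 0% = growth of cultures given vehicle only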; details: S. cerevisiae sgs1 mgt1 strain, stronger effect = higher value
# Procedure, shortened: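 Yeast cells carrying a defined DNA-repair defect were exposed to test compounds. Growth inhibition was measured relative to vehicle-treated controls.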
# [9] = NCI Yeast Anticancer Drug Screen. Data for the CLN2oe strain (AID 163);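 further: 0% = growth of vehicle-only control cultures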; details: S. cerevisiae CLN2oe strain, stronger effect = higher value
# Procedure, shortened: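 Compound-treated yeast; growth vs vehicle ctrl = % inhibition. Genetically altered strain (cell-cycle control).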
# [10] = NCI Yeast Anticancer Drug Screen. Data for the cln2 rad14 strain (AID 165);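 further: 0% = growth equal to vehicle treated cultures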; details: S. cerevisiae cln2 rad14 strain, stronger effect = higher value
# Procedure, shortened: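 Growth inhibition, relative to vehicle-treated controls, is the read-out. The test organism is a yeast strain with defined genetic alterations, cln2 rad14.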
# [11] = NCI Yeast Anticancer Drug Screen. Data for the bub3 strain (AID 167); details: S. cerevisiae bub3 mutant strain, stronger effect = higher value
# Procedure, shortened: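 Readout: yeast growth inhibition, expressed relative to vehicle-only wells. The test organism is a mutant strain from a panel with lesions in DNA repair or checkpoint genes.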
# [12] = NCI Yeast Anticancer Drug Screen. Data for the wt2 strain (AID 169);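 further: 0% = growth of vehicle-treated yeast cultures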; details: S. cerevisiae wt2 strain growth inhibition, stronger effect = higher value
# Procedure, shortened: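 Compound exposure of yeast; growth compared with vehicle controls; inhibition reported.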
# [13] = NCI Yeast Anticancer Drug Screen. Data for the mlh1 strain (AID 171);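 further: 0% = growth of vehicle-treated control cultures of the same strain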; details: S. cerevisiae mlh1 strain growth inhibition, stronger effect = higher value
# Procedure, shortened: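 Compounds are applied to a genetically altered yeast strain, and its growth is compared with that of vehicle-treated cultures to give percent inhibition.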
# [14] = NCI Yeast Anticancer Drug Screen. Data for the sgs1 strain (AID 173);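 further: 0% = growth of vehicle-only control cultures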; details: S. cerevisiae sgs1 mutant, stronger effect = higher value
# Procedure, shortened: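 Compounds applied to genetically altered yeast; growth compared with vehicle-treated cultures to give % inhibition.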
# [15] = NCI Yeast Anticancer Drug Screen. Data for the mlh1 rad18 strain (AID 175); details: S. cerevisiae mlh1 rad18 strain growth inhibition, stronger effect = higher value
# Procedure, shortened: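 Cells of a genetically altered yeast strain, deficient in DNA damage repair, were treated with compound. Their growth was then compared with that of vehicle-treated cultures to give inhibition.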
# [16] = NCI Yeast Anticancer Drug Screen. Data for the rad18 strain (AID 177); details: S. cerevisiae rad18 mutant growth inhibition, stronger effect = higher value
# Procedure, shortened: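 Compounds are applied to a repair-deficient yeast strain, and growth is compared with that of vehicle-treated cultures to give percent inhibition.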
# [17] = at 5.0 µM (retest, dose inferred, filed as 0.5)
# [18] = at 50.0 µM (retest, dose inferred, filed as 5.0)
smiles,measurement,setting,value
Nc1ccc2cc(Br)ccc2c1Br,growth inhibition,[1]; at 1.2 µM,-6%
same,growth inhibition,[1]; at 3.7 µM,1%
same,growth inhibition,[1]; at 11.0 µM,1%
same,growth inhibition,[1]; at 33.0 µM,3%
same,growth inhibition,[1]; at 100.0 µM,52%
same,growth inhibition,[2]; at 1.2 µM,-2%
same,growth inhibition,[2]; at 3.7 µM,-3%
same,growth inhibition,[2]; at 11.0 µM,-3%
same,growth inhibition,[2]; at 33.0 µM,-5%
same,growth inhibition,[2]; at 100.0 µM,-1%
same,growth inhibition,[3]; at 1.2 µM,1%
same,growth inhibition,[3]; at 3.7 µM,7%
same,growth inhibition,[3]; at 11.0 µM,23%
same,growth inhibition,[3]; at 33.0 µM,19%
same,growth inhibition,[3]; at 100.0 µM,49%
same,growth inhibition,[4]; at 1.2 µM,-4%
same,growth inhibition,[4]; at 3.7 µM,-1%
same,growth inhibition,[4]; at 11.0 µM,-1%
same,growth inhibition,[4]; at 33.0 µM,-1%
same,growth inhibition,[4]; at 100.0 µM,4%
same,growth inhibition,[5]; at 1.2 µM,-2%
same,growth inhibition,[5]; at 3.7 µM,1%
same,growth inhibition,[5]; [17],13%
same,growth inhibition,[5]; at 11.0 µM,8%
same,growth inhibition,[5]; at 33.0 µM,2%
same,growth inhibition,[5]; [18],27%
same,growth inhibition,[5]; at 50.0 µM,4.6%
same,growth inhibition,[5]; at 100.0 µM,26%
same,growth inhibition,[6]; at 1.2 µM,0%
same,growth inhibition,[6]; at 3.7 µM,-1%
same,growth inhibition,[6]; [17],-5%
same,growth inhibition,[6]; at 11.0 µM,-2%
same,growth inhibition,[6]; at 33.0 µM,-2%
same,growth inhibition,[6]; [18],1%
same,growth inhibition,[6]; at 50.0 µM,90.2% (active)
same,growth inhibition,[6]; at 100.0 µM,1%
same,growth inhibition,[7]; at 1.2 µM,-6%
same,growth inhibition,[7]; at 3.7 µM,0%
same,growth inhibition,[7]; at 11.0 µM,7%
same,growth inhibition,[7]; at 33.0 µM,5%
same,growth inhibition,[7]; at 100.0 µM,26%
same,growth inhibition,[8]; [17],15%
same,growth inhibition,[8]; [18],14%
same,growth inhibition,[8]; at 50.0 µM,18%
same,growth inhibition,[9]; at 1.2 µM,-2%
same,growth inhibition,[9]; at 3.7 µM,-2%
same,growth inhibition,[9]; at 11.0 µM,-3%
same,growth inhibition,[9]; at 33.0 µM,-5%
same,growth inhibition,[9]; at 100.0 µM,2%
same,growth inhibition,[10]; [17],3%
same,growth inhibition,[10]; [18],9%
same,growth inhibition,[10]; at 50.0 µM,-23%
same,growth inhibition,[11]; at 1.2 µM,3%
same,growth inhibition,[11]; at 3.7 µM,3%
same,growth inhibition,[11]; [17],22%
same,growth inhibition,[11]; at 11.0 µM,1%
same,growth inhibition,[11]; at 33.0 µM,4%
same,growth inhibition,[11]; [18],47%
same,growth inhibition,[11]; at 50.0 µM,88.5% (active)
same,growth inhibition,[11]; at 100.0 µM,6%
same,growth inhibition,[12]; at 1.2 µM,-1%
same,growth inhibition,[12]; at 3.7 µM,-8%
same,growth inhibition,[12]; at 11.0 µM,-5%
same,growth inhibition,[12]; at 33.0 µM,-6%
same,growth inhibition,[12]; at 100.0 µM,28%
same,growth inhibition,[13]; at 1.2 µM,-2%
same,growth inhibition,[13]; at 3.7 µM,1%
same,growth inhibition,[13]; at 11.0 µM,3%
same,growth inhibition,[13]; at 33.0 µM,1%
same,growth inhibition,[13]; at 100.0 µM,20%
same,growth inhibition,[14]; at 1.2 µM,-24%
same,growth inhibition,[14]; at 3.7 µM,-22%
same,growth inhibition,[14]; at 11.0 µM,-17%
same,growth inhibition,[14]; at 33.0 µM,-9%
same,growth inhibition,[14]; at 100.0 µM,30%
same,growth inhibition,[15]; [17],28%
same,growth inhibition,[15]; [18],57%
same,growth inhibition,[15]; at 50.0 µM,91.2% (active)
same,growth inhibition,[16]; at 1.2 µM,-4%
same,growth inhibition,[16]; at 3.7 µM,-1%
same,growth inhibition,[16]; at 11.0 µM,7%
same,growth inhibition,[16]; at 33.0 µM,-3%
same,growth inhibition,[16]; at 100.0 µM,20%
O=C(C#Cc1ccccc1)/C=C/c1ccccc1,growth inhibition,[1]; at 1.2 µM,4%
same,growth inhibition,[1]; at 3.7 µM,3%
same,growth inhibition,[1]; at 11.0 µM,29%
same,growth inhibition,[1]; at 33.0 µM,78% (active)
same,growth inhibition,[1]; at 100.0 µM,95% (active)
same,growth inhibition,[2]; at 1.2 µM,-6%
same,growth inhibition,[2]; at 3.7 µM,-9%
same,growth inhibition,[2]; at 11.0 µM,10%
same,growth inhibition,[2]; at 33.0 µM,51%
same,growth inhibition,[2]; at 100.0 µM,96% (active)
same,growth inhibition,[3]; at 1.2 µM,1%
same,growth inhibition,[3]; at 3.7 µM,20%
same,growth inhibition,[3]; at 11.0 µM,53%
same,growth inhibition,[3]; at 33.0 µM,93% (active)
same,growth inhibition,[3]; at 100.0 µM,94% (active)
same,growth inhibition,[4]; at 1.2 µM,0%
same,growth inhibition,[4]; at 3.7 µM,-5%
same,growth inhibition,[4]; at 11.0 µM,3%
same,growth inhibition,[4]; at 33.0 µM,28%
same,growth inhibition,[4]; at 100.0 µM,96% (active)
same,growth inhibition,[5]; at 1.2 µM,-6%
same,growth inhibition,[5]; at 3.7 µM,-8%
same,growth inhibition,[5]; [17],-136%
same,growth inhibition,[5]; at 11.0 µM,8%
same,growth inhibition,[5]; at 33.0 µM,82% (active)
same,growth inhibition,[5]; [18],72% (active)
same,growth inhibition,[5]; at 50.0 µM,99% (active)
same,growth inhibition,[5]; at 100.0 µM,94% (active)
same,growth inhibition,[6]; at 1.2 µM,0%
same,growth inhibition,[6]; at 3.7 µM,2%
same,growth inhibition,[6]; [17],-43%
same,growth inhibition,[6]; at 11.0 µM,4%
same,growth inhibition,[6]; at 33.0 µM,16%
same,growth inhibition,[6]; [18],10%
same,growth inhibition,[6]; at 50.0 µM,77.3% (active)
same,growth inhibition,[6]; at 100.0 µM,96% (active)
same,growth inhibition,[7]; at 1.2 µM,-1%
same,growth inhibition,[7]; at 3.7 µM,12%
same,growth inhibition,[7]; at 11.0 µM,10%
same,growth inhibition,[7]; at 33.0 µM,82% (active)
same,growth inhibition,[7]; at 100.0 µM,96% (active)
same,growth inhibition,[8]; [17],-53%
same,growth inhibition,[8]; [18],79% (active)
same,growth inhibition,[8]; at 50.0 µM,70.2% (active)
same,growth inhibition,[9]; at 1.2 µM,-7%
same,growth inhibition,[9]; at 3.7 µM,-7%
same,growth inhibition,[9]; at 11.0 µM,-2%
same,growth inhibition,[9]; at 33.0 µM,14%
same,growth inhibition,[9]; at 100.0 µM,93% (active)
same,growth inhibition,[10]; [17],-46%
same,growth inhibition,[10]; [18],-23%
same,growth inhibition,[10]; at 50.0 µM,87.7% (active)
same,growth inhibition,[11]; at 1.2 µM,-2%
same,growth inhibition,[11]; at 3.7 µM,-1%
same,growth inhibition,[11]; [17],-65%
same,growth inhibition,[11]; at 11.0 µM,7%
same,growth inhibition,[11]; at 33.0 µM,78% (active)
same,growth inhibition,[11]; [18],53%
same,growth inhibition,[11]; at 50.0 µM,79.7% (active)
same,growth inhibition,[11]; at 100.0 µM,96% (active)
